Compound activity as filed in PubChem.
C8 TRAIL sens – sensitizes caspase-8 expressing cells to TRAIL; NB7+C8 cells + TRAIL, ATPlite viability luminescence; inhibition (viability loss, TRAIL sensitization), % at 10 µM; actives 1% (n = 360,000);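 active means compounds causing at least 50% loss of cell viability in the single-dose screen, relative to plate controls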
SENP7 inh – SENP7 protease inhibition; Q9BQF6; inhibition, % at 5 µM; actives 1.5% (n = 330,000); recombinant SENP7, Z-RLRGG-aminoluciferin luminescence, 40 min;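 active means inhibition above about 50% at the single test dose, limit read from the data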;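 further: plate controls were DMSO with enzyme for no effect and no enzyme buffer wells for full effect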
Target sequence (Q9BQF6 706-1050 limits assumed): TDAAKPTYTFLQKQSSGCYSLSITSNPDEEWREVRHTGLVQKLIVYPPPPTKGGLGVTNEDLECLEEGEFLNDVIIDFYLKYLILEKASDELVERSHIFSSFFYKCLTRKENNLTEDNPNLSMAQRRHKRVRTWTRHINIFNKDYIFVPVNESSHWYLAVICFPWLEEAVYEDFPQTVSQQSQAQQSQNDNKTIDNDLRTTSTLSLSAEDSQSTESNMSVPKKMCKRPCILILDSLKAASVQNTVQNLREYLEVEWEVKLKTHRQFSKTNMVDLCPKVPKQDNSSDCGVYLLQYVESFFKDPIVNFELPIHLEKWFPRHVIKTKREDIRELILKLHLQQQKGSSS
SENP8 block-1 – SENP8 (human) protease inhibition | Q96LD8 | recombinant SENP8, Nedd8 substrate fluorescence | inhibition, % at 20 µM | actives 0.64% (n = 360,000) | AID 602440; in the data active means inhibition mostly above about 40%, no sharp cut-off; inactive means mostly below about 27%
SENP6 inh – blocks the human protease SENP6; inhibition, % at 10 µM; Recombinant SENP6 catalytic domain, aminoluciferin luminescence; actives 1.8% (n = 330,000); AID 2599; Q9GZR1;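 active means inhibition above about 50% at the single tested dose, limit read from the data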;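 further: plate controls were DMSO wells with enzyme for no effect and DMSO wells lacking enzyme for full effect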
SENP8 block-2 – inhibitors of human SENP8 protease | Q96LD8 | purified SENP8, Z-RLRGG-aminoluciferin cleavage, luminescence | inhibition, % at 10 µM | actives 1.2% (n = 330,000) | AID 2540; in the data active means inhibition above about 50%
PPC-1+TRAIL kill – kills PPC-1 cancer cells in the presence of TRAIL | PPC-1 cells + TRAIL, ATPLite viability luminescence | cell killing (% activity), % at 4 µM or 5 µM | actives 0.41% (n = 220,000) | AID 1443;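 active means cell killing above 50% in the first pass at 4 µM, then a duplicate retest at 5 µM averaging 50% or more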;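 further: plate controls were cells with TRAIL plus DMSO for no effect and medium-only wells lacking cells for full effect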
SENP8 conf – SENP8 (human) inhibition, single concentration confirmation; shares compounds with SENP8 block-1; purified SENP8, Nedd8-AMC/pro-Nedd8 cleavage fluorescence, 30 min; inhibition, % at 25 µM; actives 15% (n = 1,400); in the data active means inhibition mostly above about 39%, no sharp cut-off; inactive means mostly below about 34%
The depositor's hits bear a star; . = no result shown. A selection: hits, their analogues and other compounds. The true share with any hit is near 3%.

SMILES	C8 TRAIL sens	SENP7 inh	SENP8 block-1	SENP6 inh	SENP8 block-2	PPC-1+TRAIL kill	SENP8 conf
O=C(NCc1ccc2c(c1)OCO2)C(c1ccco1)N(C(=O)c1csnn1)c1ccccc1 (stereo unspecified)	-7	-2	41*	-5	8	26	1
C/C=C/c1ccc(OCCCn2cncn2)c(OC)c1	-7	-15	47*	-10	-8	49	12
c1ccc(Sc2ccccn2)cc1	10	-9	40*	-16	-4	.	15
Cc1cccc(Nc2nnc(SCC(=O)NCC3CCCO3)s2)c1C (stereo unspecified)	-7	-12	13	-9	-13	.	.
COC(=O)c1ccc(NC(=O)c2nc(S(=O)(=O)Cc3cccc(C)c3)ncc2Cl)cc1	43	-11	10	-20	-14	.	.
CC(C)=CCc1c(O)cc2c(c1O)C(=O)CC(c1ccccc1)O2 (stereo unspecified)	8	6	42*	-14	-11	.	14
CCOc1cc(-c2nc(-c3ccccc3OC)no2)cc(OCC)c1OCC	17	-12	6	-12	-10	15	.
CC(=O)Nc1ccc(NC(=O)COC(=O)c2ccc([N+](=O)[O-])o2)cc1	-11	12	34*	15	12	.	85*
O=C(COC(=O)c1ccc([N+](=O)[O-])o1)NCc1ccc(F)cc1	-10	4	43*	6	-3	.	78*
Cn1c(C(=O)NCCc2ccccc2)cc(=O)n(C)c1=O	17	0	16	20	1	.	.
CC(=O)Nc1ccc(N(C(=O)c2ccco2)C(C(=O)NC2CCCC2)c2ccncc2)cc1 (stereo unspecified)	-21	-6	4	-3	-5	.	.
C=CCN(c1ccccc1OC)S(=O)(=O)c1cccc(C(=O)OCC(=O)c2c(N)n(C)c(=O)n(C)c2=O)c1	21	.	1	.	.	.	.
Cc1ccc(NC(=O)C(C)OC(=O)/C=C/c2ccccc2)cc1S(=O)(=O)N1CCOCC1 (stereo unspecified)	6	2	-28	-2	10	.	.
Cc1ccc(OCC(=O)NCCN2CCOCC2)cc1C	-7	6	43*	3	8	6	8
Cc1cc(C)c2sc(N(CCCN(C)C)C(=O)c3ccc(S(=O)(=O)N(C)Cc4ccccc4)cc3)nc2c1	47	-5	13	-20	3	.	.
CC(C)(C)c1cc(CCC(=O)NCCc2ccccn2)cc(C(C)(C)C)c1O	10	-6	10	-8	-4	.	.
CCCOC(=O)c1cccc(NC(=O)C(C)(C)C)c1	-2	4	42*	14	1	5	-2
O=C(N/N=C\c1ccc([N+](=O)[O-])o1)c1cncc(Br)c1	24	4	66*	11	14	26	24
COC(=O)[C@@]1(C)[C@H]2C(=O)N(C)C(=O)[C@H]2[C@H]2CN(C)C(=NC3CCCCC3)N21	-16	9	15	.	.	.	.
CC1(C)SC(=S)N(/N=C/c2ccccc2)C1N(O)C(=O)Nc1ccc([N+](=O)[O-])cc1 (stereo unspecified)	2	4	44*	-9	1	1	10
CCCOc1ccc(CCC(=O)N/N=C/c2ccco2)cc1	-2	4	44*	-11	5	-31	17
NC(=O)c1ccc(N=C2C(=O)Nc3ccc([N+](=O)[O-])cc32)cc1	-1	-3	86*	33	7	17	100*
CCOc1ccc(NC(=S)Nc2cc(OC)c(Cl)cc2OC)cc1	8	9	44*	11	1	21	7
O=[N+]([O-])c1ccc(S(=O)(=O)N2CCN(Cc3c[nH]c4ccccc34)CC2)cc1	3	3	59*	3	5	7	24
COc1ccc(CNC(=O)Cn2cc([N+](=O)[O-])cn2)cc1	0	-6	44*	-32	-5	.	-11
O=[N+]([O-])c1cc([N+](=O)[O-])c(Oc2cc(F)ccc2F)cc1NN1CCCCC1	14	-3	55*	0	-5	.	22
COc1cc(/C=N/Nc2nc(N3CCCC3)nc(N3CCCC3)n2)ccc1O	1	6	-12	4	1	29	.
Cc1cccc(NC(=O)CCS(=O)(=O)c2cc3c(cc2Cl)NC(=O)CO3)c1	-18	-4	8	6	5	.	.
Cc1ccc(-n2c(SCC(=O)N(C)C3CCS(=O)(=O)C3)nc3ccccc3c2=O)c(C)c1 (stereo unspecified)	-8	2	9	0	4	.	.
